# FMDV antiviral: shows antiviral activity against foot and mouth disease virus | FMDV antiviral cell assay, firefly luciferase signal | Potency, µM (series often up to 57.5 µM), for inactives: top-dose activity change, negative = inhibition, usual class: inhibitors | 0.23% of 120,000 active | AID 1745856; further: nearly all actives have a fitted effect of over 60% in size
# FMDV RLuc: shows antiviral activity in FMDV Renilla assay | 0.32% of 120,000 active | Potency, µM (series often up to 57.5 µM), for the others: at the highest dose activity change, negative = inhibition, hits mostly inhibitors | FMDV replicon cells, Renilla luciferase signal | AID 1745857; further: nearly all actives have a fitted effect of over 55% in size
# Active calls of the source: *; ? = inconclusive; [ ] = remark or other dose. Compounds with a hit are over-represented: about 0.51% of the library has one in this group of screens. The call rests on the fitted dose curve. On the % scale 0 is the no-effect control and ±100 the full control effect; potency means the concentration at half of the fitted maximal effect.
SMILES,FMDV antiviral,FMDV RLuc
O=C(CN1CCN(C(=O)c2ccc(I)cc2)CC1)N1CCCCC1,19%,10%
CN1CCN(c2ccc(NC(=O)c3cnc4ccccc4n3)cc2)CC1,128%,-11%
COc1cc(OC)cc(-c2cc3nc(C)c(CCC(=O)Nc4ccccc4OC)c(C)n3n2)c1,3.2µM*,-12%
COc1cc(C2CC(=O)Nc3c2sc(C(=O)O)c3-c2ccc(F)cc2)cc(OC)c1OC (stereo not given),-3%,0%
CCN(CC)S(=O)(=O)c1cccc(NC(=O)CN2c3cccc4cccc(c34)S2(=O)=O)c1,4%,76%
Fc1ccccc1CNCCOc1ccccn1,62%,10%
Cc1cccc(Cn2c(NCCO)nc3c2c(=O)n(C)c(=O)n3C)c1,?,11µM*
Cc1ccccc1C(=O)NC12CC3CC(CC(C3)C1)C2,21%,37%
O=C(Nc1ncn[nH]1)c1cccc(S(=O)(=O)N2CCCCC2)c1,3%,10%
O=C(Oc1ccc(F)cc1)c1ccc(-c2nc3ccccc3s2)s1,10µM*,8%
COc1ccc(-c2cc(=O)c3cc(OC(C)=O)ccc3o2)cc1,208%,73%
CN(C)S(=O)(=O)c1ccc(=O)n(Cc2ncc(-c3ccc(Cl)cc3)o2)c1,12%,-4%
Cc1ccccc1NC(NC(=O)C(C)C)C(Cl)(Cl)Cl (stereo not given),-4%,1%
CCCC1CCC(C)CC1O (stereo not given),-5%,4%
COc1ccc(NC(=O)COc2c(C)cccc2C)c2cccnc12,30%,0%
Cc1ccccc1-n1nnnc1SCc1nc(N)c2ccccc2n1,17%,-19%
CC(=O)N1CCN(Cc2coc(-c3ccc(Cl)cc3)n2)CC1,12%,?
CC(C)S(=O)(=O)c1oc(-c2ccc(F)cc2)nc1S(=O)(=O)c1ccccc1,?,4%
Cc1cccc(Cn2c(NCCCO)nc3c2c(=O)n(C)c(=O)n3C)c1,-7%,5%
CCOC(=O)c1cccc(Nc2nc3ccccc3nc2NS(=O)(=O)c2ccccc2)c1,3%,-2%
CS(=O)(=O)N1CCc2cc(C(=O)c3cc4cc(Br)ccc4o3)ccc21,20µM*,2%
COc1ccc(F)c(CNCCc2c(C)[nH]c3ccc(OC)cc23)c1,-14%,8%
COc1cc(C(=O)N2CCC(c3nc4ccccc4s3)CC2)cc(OC)c1OC,?,-28%
COc1cccc(C(=O)/C(=C/c2ccccn2)c2nc3ccccc3o2)c1,-105%,?
Cc1ccccc1-n1nc(CO)c(C(=O)NCC(c2ccccc2)c2ccccc2)n1,?,8.9µM*
SMILES,FMDV antiviral,FMDV RLuc
CC(C)(C)c1ccc(NC(=O)c2cccc(CN3CCCC3=O)c2)cc1,?,28µM*
CCCCNC(=O)CCc1c(C)nc2cc(-c3ccccc3)nn2c1C,1.8µM*,-15%
Cc1ccc(C)c(N2CCN(C(=O)Cn3c(C)c4cnn(-c5ccccc5)c(=O)c4c3C)CC2)c1,25µM*,22µM*
O=C(Nc1ccc(SCc2cccnc2)cc1)c1ccc2c(c1)OCCCO2,?,18µM*
COc1ccccc1Nc1nc2ccccc2nc1NS(=O)(=O)c1ccc(Cl)s1,1%,2%
CCOCCCNC(=O)CSCc1nc(-c2ccc(C)cc2)oc1C,9%,9%
CCN(CC)c1ccc(Nc2nc(N3CCOCC3)c3ccccc3n2)cc1,?,20µM*
N#Cc1nc(-c2ccc([N+](=O)[O-])cc2)oc1NCCc1ccccc1,29%,9%
CCOC(=O)c1ccc(NS(=O)(=O)c2cc(Br)cc3c2N(C(C)=O)C(C)C3)cc1 (stereo not given),20µM*,121%
O=C(CC1CCCC1)NCCc1cccnc1,0%,9%
COC(=O)c1ccc(NC(=O)CN(C)S(=O)(=O)c2ccc3c(c2)CCCC(=O)N3)cc1,-3%,1%
Cc1cccc(-c2nnc(SCCC(=O)O)o2)c1,1µM*,-9%
O=C(Nc1ccccc1)c1cc(S(=O)(=O)N2CCOCC2)ccc1F,7%,-5%
Cc1cc(C)cc(NC(=O)C2CCCN2S(=O)(=O)c2ccc3c(c2)CCCC(=O)N3)c1 (stereo not given),-29%,?
O=C(c1ccnc(Cl)c1)N1CCC(c2nc3cc(C(F)(F)F)ccc3s2)CC1,11µM*,?
Cc1cc(OCC(=O)Nc2ccc(C(=O)OC(C)C)cc2)ccc1Cl,1%,-4%
CC(C)c1cnc2c(c1SCC(=O)c1ccc(Cl)cc1)c(=O)n(C)c(=O)n2C,29%,25µM*
COc1ccc(NC(=O)CCSc2nnc3scc(-c4ccccc4)n23)cc1,25%,27%
Cn1cnc2c1c(=O)n(CC(=O)N(Cc1ccc(F)cc1)C1CC1)c(=O)n2C,11%,0%
Cc1nc(-c2ccc(C)c(N3CCN(C(=O)Nc4cccc(Cl)c4C)CC3)c2)no1,25µM*,?
CCc1ccc(-c2nc3cc(NC(=O)c4ccc(C)c(C)c4)ccc3o2)cc1,29%,2%
CC1OC(OC2C(O)CC(OC3C(O)CC(OC4CCC5(C)C(CC[C@@H]6[C@@H]5CCC5(C)C(C7=CC(=O)OC7)CCC65O)C4)OC3C)OC2C)CC(O)C1O (stereo not given in full),0.25µM*,0.56µM*
